High-throughput results (PubChem BioAssay)
Pf growth 96h = inhibits malaria parasite growth, 96 h; P. falciparum luciferase reporter growth, 96 h; Potency, µM (titrated, usually from 28.7 µM), without a hit: at the highest dose activity change, negative = inhibition, usual class: inhibitors; 6.9% of 320,000 active; AID 504834; further: on the % scale 0 is the no-effect control and ±100 the full control effect
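Compounds incubated with erythrocytes infected by luciferase-expressing P. falciparum (2% hematocrit, 0.05% parasitemia final) for 96 hours, 37 C in 5% CO2. Growth inhibition scored as decreased luciferase luminescence.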
AmpC detergent = AmpC beta-lactamase inhibition with detergent present | AmpC hydrolysis of nitrocefin, absorbance 480 nm, 0.01% Triton | AID 485294 | 0.041% of 370,000 active | P00811 | Potency, µM (titrated, usually from 114 µM), without a hit: at the top dose activity change, negative = inhibition, actives largely listed as inhibitors;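 further: 0% = no-compound wells and -100% = no-enzyme wells; nearly all actives have a fitted effect of over 25% in size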
Target sequence (P00811 whole entry, looked up): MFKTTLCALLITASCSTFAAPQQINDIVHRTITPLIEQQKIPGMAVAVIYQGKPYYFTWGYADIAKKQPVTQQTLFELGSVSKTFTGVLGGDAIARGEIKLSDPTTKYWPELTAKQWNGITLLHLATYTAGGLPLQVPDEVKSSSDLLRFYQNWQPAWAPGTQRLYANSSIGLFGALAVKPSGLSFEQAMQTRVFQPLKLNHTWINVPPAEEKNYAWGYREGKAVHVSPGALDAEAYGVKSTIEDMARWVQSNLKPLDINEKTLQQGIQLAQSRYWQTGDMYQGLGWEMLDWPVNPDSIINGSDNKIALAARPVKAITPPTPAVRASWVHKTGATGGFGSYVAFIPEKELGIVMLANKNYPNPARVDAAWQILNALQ
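20 mM phosphate pH 7.0 + 0.01% (detergent screen) or 0.0001% Triton X-100; 5.3 nM AmpC reagent; cpd preinc 15 min RT; nitrocefin (800 uM stock) to start; A480 q20 s × 4 min; Activity was normalised to no-enzyme and no-compound control wells.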
AmpC no deterg = inhibitors of E. coli AmpC beta-lactamase without detergent; P00811; AmpC nitrocefin hydrolysis, absorbance 480 nm, 0.0001% Triton; Potency, µM (titrated, usually from 57.1 µM), inactives show at the highest dose activity change, negative = inhibition, usual class: inhibitors; 0.52% of 330,000 active; AID 485341;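 further: plate controls were no compound for no effect and no enzyme for full effect; nearly all actives have a fitted effect of over 20% in size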
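AmpC (5.3 nM in the dispensed reagent) in 20 mM phosphate pH 7.0 with 0.01% (detergent screen) or 0.0001% Triton X-100 was preincubated with compounds for 15 min at room temperature. Nitrocefin was then added from an 800 uM solution, and hydrolysis was followed at 480 nm.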
Pf growth 48h = inhibits P. falciparum growth in the first generation, 48 h; P. falciparum luciferase growth in erythrocytes, 48 h; Potency, µM (series often up to 28.7 µM), for the others: at the top dose activity change, negative = inhibition, actives largely listed as inhibitors; 5.9% of 310,000 active; AID 504832; further: on the % scale 0 is the no-effect control and ±100 the full control effect
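Read-out is firefly luciferase luminescence from an integrated reporter in P. falciparum, so falling signal marks reduced parasite growth. Infected erythrocytes were at 2% hematocrit and 0.1% parasitemia (final) in Albumax-supplemented RPMI 1640.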
Sm TGR block = blocks Schistosoma mansoni thioredoxin glutathione reductase; Potency, µM (titrated, usually from 114 µM), without a hit: top-dose activity change, negative = inhibition, most hits filed as inhibitors; 3% of 360,000 active; AID 485364; purified TGR, DTNB reduction, TNB absorbance 405 nm; further: on the % scale 0 is the no-effect control and ±100 the full control effect; nearly all actives have a fitted effect of over 60% in size
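TGR 20 nM + NADPH 100 uM (dispensed conc.), cpd preinc 15 min RT; start with NADPH (500 uM addition) then DTNB (15 mM addition). Kinetic TNB absorbance, 405 nm filter. Four-parameter Hill fit across titration.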
SARS PLpro yeast = SARS-CoV PLP inhibition in yeast. S. cerevisiae expressing SARS-CoV PLpro, growth rescue. Potency, µM (titrated, usually from 32.9 µM), for inactives: at the top dose activity, positive = growth rescue, actives largely listed as activators. 0.19% of 330,000 active. AID 485353; calls by dose curve; further: 0% is about no effect; nearly all actives have a fitted effect of over 55% in size
Active calls of the source: *; ? = inconclusive; . = no result shown; ! = not active in a repeat; [ ] = another dose, or the depositor's remark. Shown are actives, neighbours in structure and some others; about 12% of the full set was active somewhere. Unless noted, the call rests on the fitted dose curve; in most records, active means well fitted curve in the direction sought with a large enough effect; inconclusive means small, poorly fitted or top-dose-only effect, or another doubt; inactive means no such curve, though single readings can be large; an effect the other way counts as inactive or inconclusive. Potency means the concentration at half of the fitted maximal effect.

SMILES | Pf growth 96h | AmpC detergent | AmpC no deterg | Pf growth 48h | Sm TGR block | SARS PLpro yeast
O=C1c2ccccc2CN2C(=O)c3ccccc3CN12 | 3.7µM*! | 1% | -10% | -1% | 1% | -5%
COc1cccc(NC(=O)CSc2cccc[n+]2[O-])c1 | . | . | -4% | . | . | -2%
COc1ccc2c(CNCCc3ccccc3OC)c(C(=O)O)n(Cc3ccc(F)cc3Cl)c2c1 | . | -3% | . | . | -8% | .
CCOc1ccc(S(=O)(=O)N2CCC(C(=O)N3CCN(Cc4ccccc4)CC3)CC2)cc1 | 1% | 0% | 198% | 9.3µM* | 1% | 2%
Cc1ccc(-n2nc3c(c2NC(=O)c2ccc4c(c2)OCO4)CS(=O)C3)cc1 (stereo unspecified) | 163% | ? | -16% | -2% | -20% | -9%
Fc1ccc(Nc2nc3ccccc3c3nncn23)c(Cl)c1 | . | 9% | . | . | 4% | .
S=C(NC1CCCCC1)N(CCc1nc2ccccc2[nH]1)C1CCCC1 | 13µM* | 2% | -30% | ? | 5% | 8%
CCOC(=O)N1CCC2(CC1)CC(=O)c1c(ccc3oc(C(=O)O)c(C)c13)O2 | . | -1% | -23% | -16% | 6% | 3%
COc1ccc(CCNC(=O)CC2Nc3cc(C)c(C)cc3NC2=O)cc1OC (stereo unspecified) | . | -2% | -1% | 13µM* | 20% | -7%
Cn1c(=O)c2c(SCC(N)=O)nc(CC(C)(C)C)nc2n(C)c1=O | 0% | ? | 6.3µM* | -17% | 3% | -6%
CN1c2ccccc2C(C)(C)[C@]12C=Cc1cc(O)ccc1O2 | . | -6% | -34% | ? | -30% | 1%
CCCNC(=O)CS(=O)(=O)Cc1nc(-c2cccc(OC)c2)oc1C | -8% | ? | -1% | 11% | 22µM* | 7%
O=C(Nc1ccc(C(=O)N2CCCCC2)cc1)Nc1cccc(Cl)c1 | -6% | -4% | -44% | ? | -15% | -5%
COc1ccccc1-c1cc(C(F)(F)F)c(C#N)c(=O)[nH]1 | -41%[1.15 µM] | 0% | -14% | -25% | 10% | 0%
CN(C)S(=O)(=O)c1ccc(NC(=S)NC(=O)c2cccs2)cc1 | 9.3µM* | 10% | -34% | 13% | ? | 0%
O=C(Nc1ccc(Cl)cc1Cl)c1cccc(N2C(=O)C=CC2=O)c1 | 49% | ? | -32% | 4% | -16% | -19%
COc1ccc(C(=O)Oc2cccc(Nc3ncnc4ccccc34)c2)cc1OC | 2.3µM* | -11% | 47% | 12% | -11% | -15%
COc1cc(C)c2c(c1C=O)Oc1c(c(C)c(O)c3c1C(O)OC3=O)OC2=O (stereo unspecified) | ? | 6% | -21% | ? | 20µM* | 0%
O=C(COC(=O)c1cccc([N+](=O)[O-])c1)Nc1ccc(Cl)cn1 | 105% | ? | -24% | 35% | 1% | -10%
CC1(NC(=O)c2cc(S(=O)(=O)N3CCCCC3)ccc2Cl)CCS(=O)(=O)C1 (stereo unspecified) | 35% | 2% | -2% | . | -3% | 18%
Cc1ccc(-n2c(SCC(=O)Nc3cc(S(=O)(=O)N4CCOCC4)ccc3Cl)nc3ccccc3c2=O)cc1 | 2.9µM* | -8% | -14% | 10µM* | -10% | 10%
COc1ccccc1CNC(=O)C(CCSC)NC(=O)C1CCC(C)CC1 (stereo unspecified) | ? | ? | 5% | . | -6% | 0%
O=C(c1nc2ccc(Cl)cn2c1CN1CCCC1)N1CCc2ccccc2C1 | ? | -5% | 20% | ? | 40µM* | 5%
COc1cc(C(=O)NCc2ncccc2C)ccc1OC1CCN(C(C)=O)CC1 | 15µM* | 6% | -4% | 20% | ? | 25%
O=C(NCc1ccc(F)cc1)c1cc2ccccn2n1 | 3.7µM* | ? | 3% | 20% | 4% | 14%
SMILES | Pf growth 96h | AmpC detergent | AmpC no deterg | Pf growth 48h | Sm TGR block | SARS PLpro yeast
CC(C)(C)OC(=O)N1CCC(c2c(C(=O)NCc3ccco3)cnn2-c2ccccc2Cl)CC1 | . | 21% | . | . | -22% | .
O=C1CC(N2CCOCC2)C(=O)N1c1ccc2c(c1)OCO2 (stereo unspecified) | . | 1% | -14% | 10% | 50µM* | -28%
CC(C)c1ccccc1NC(=O)CN1C(=O)c2cccc3cccc1c23 | . | 19% | . | . | 4% | .
COc1cccc(C(=O)OC(C)CN2CCCC2)c1 (stereo unspecified) | 4.1µM* | -16% | -12% | -4% | -15% | -3%
CCS(=O)(=O)N1CCC(C(=O)NCCc2ccc(C)cc2)CC1 | ? | 9% | 1% | 4% | -2% | 2%
COc1ccc(-n2nnnc2SCC(=O)N2CCOCC2)cc1 | 35% | ? | 0.89µM* | 3% | 2% | -3%
CC(=O)C1=C(O)C(=O)N(c2cc(C(C)(C)C)on2)C1c1ccc(C(C)C)cc1 (stereo unspecified) | 13µM* | ? | -23% | -16% | 14% | -3%
Cc1ccc2c(c1)c(=O)c1c3n2CCN(CC#N)C3CC1 (stereo unspecified) | 30% | 7% | -8% | 1% | -12% | -3%
O=C(Nc1ccc(F)cc1F)c1cc2ccc3cccnc3c2[nH]1 | . | 23% | . | . | 3% | .
O=C(CSc1ccccc1)N1CCc2c([nH]c3ccccc23)C1c1ccc(Cl)cc1 (stereo unspecified) | . | 17% | . | . | 11% | .
CCOC(=O)Cc1cnc(NC(=O)CSc2nc(C)cc(C)n2)s1 | 10µM* | 3% | -17% | 1% | 6% | 1%
COc1ccc(S(=O)(=O)N2CCCCC2)cc1NC(=O)CSc1ncnc2ccccc12 | 2.3µM* | -10% | 36% | 12µM* | 2% | 1%
CCOc1cccc2sc(N(CCN(CC)CC)C(=O)c3ccco3)nc12 | . | -5% | . | . | 0% | .
CC1(C)CC(CC(=O)Nc2ccc([N+](=O)[O-])cc2)C(=O)O1 (stereo unspecified) | ? | -7% | 1% | 43% | 1% | -4%
CC1CCC(O)C/C1=C\C=C1/CCCC2(C)C1CCC2C(C)/C=C/C(C)C(C)C (stereo unspecified) | -25% | . | . | -6% | . | .
Cc1cccn2c(=O)c(C(=O)NC3CCCCC3)c(O)nc12 | ? | -7% | -36% | ? | 0% | -2%
Cc1ccccc1N(C(=O)CS(=O)CC(=O)Nc1ccc(F)cc1)C(C)C(=O)NC(C)(C)C (stereo unspecified) | 1% | -10% | 150% | -11% | -6% | 3%
